Results on 25 compounds are retold here after PubChem BioAssay (NCI).

SMILES strings stand for the structures. The panel holds about 83,000 compounds, 20% with a hit somewhere; the sample as a whole holds those more often.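 Assay: single dose, 48 h. Readout: percent growth (0 = no net growth; negative = cell death). Active: <10.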 Activity calls are given as the source filed them.

Holding throughout (experiment): NCI-60 one-dose screen, 48 h (100 = growth as untreated, 0 = no growth, -100 = all killed)
Holding throughout (details): 10 µM unless noted

In test [1] the test system is T-47D breast.
In test [2] the test system is BT-549 breast.
The subject of test [3] is MDA-MB-435 melanoma.
Test [4] has as its system SW-620 colon.
Test [5] relates to MCF7 breast.
The subject of test [6] is HCT-116 colon.
Test [7] concerns HCC-2998 colon.
Test [8] has as its system KM12 colon.

As to `Cc1ccc(C2CC(c3cccc(Nc4ccncc4)c3)=NN2c2ccccc2)cc1` (stereo not given), the growth is -58.2% (active) in test [1]; 81.2% (inactive) in test [2]; -89.5% (active) in test [3]; -62.7% (active) in test [4]; -92% (active) in test [5]; -78% (active) in test [6]. Further, the growth in test [7] was -92.2% (active); in test [8], -88.3% (active).
Regarding `COc1cccc(CCC(=O)c2cc3c(N)c(C(=O)Nc4ccccc4)sc3nc2C)c1`, the growth in test [1] is 38.2% (inactive); in test [2], 44.8% (inactive); in test [3] it was -44.5% (active); in test [4] it was 22.2% (inactive); in test [5], 10.5% (inactive); in test [6], 14.4% (inactive). The growth was 45.1% (inactive) in test [7] and 23% (inactive) in test [8].
As for `COc1cc(-c2nc3sccn3c2-c2ccnc(NCCNS(=O)(=O)c3ccc(F)cc3)n2)ccc1F`, the growth in test [1] is -3.67% (active); in test [2], 10.5% (inactive); in test [3], 2.5% (active); in test [4], 26.9% (inactive); in test [5] it was 5.83% (active); in test [6] it was 6.58% (active). Besides, the growth in test [7] is 43.5% (inactive); in test [8], 9.07% (active).
For `COc1ccc(Nc2nc(N)nc3c2CCc2occc2-3)cc1`, the growth in test [1] was 83.4% (inactive); in test [2] it was 78.3% (inactive); in test [3], 105% (inactive); in test [4] it was 106% (inactive); in test [5] it was 78.7% (inactive); in test [6], 90% (inactive). The growth was 108% (inactive) in test [7] and 95.9% (inactive) in test [8].
For the compound `O=[N+]([O-])c1cccc(-c2nc(-c3ccc(Cl)cc3Cl)cn2-c2ccccc2)c1`, the growth was 15.6% (inactive) in test [1]; 176% (inactive) in test [2]; -39.5% (active) in test [3]; -52.4% (active) in test [4]; 20.7% (inactive) in test [5]; -93.2% (active) in test [6]. Also, the growth in test [7] is -1.15% (active); in test [8], -64.4% (active).
Consider `COc1cc2nc(Cc3ccc(C)cc3)[nH]c(=O)c2cc1OC`, for which the growth in test [1] was 107% (inactive); in test [2], 229% (inactive); in test [3], 119% (inactive); in test [4], 101% (inactive); in test [5] it was 104% (inactive); in test [6], 117% (inactive). Moreover, the growth in test [7] was 106% (inactive); in test [8] it was 109% (inactive).
For `COc1ccc2c(Nc3ccc(NS(C)(=O)=O)cc3)c3ccccc3nc2c1`, the growth in test [1] is 2.85% (active); in test [2] it was 49.9% (inactive); in test [3], -11.1% (active); in test [4], -31% (active); in test [5], 11.1% (inactive); in test [6], 2.19% (active). For the same compound, the values for the growth in test [7] and in test [8] were -60.9% (active) and -13.2% (active), respectively.
Take `COc1cc(COC(=O)CCCCC[P+](c2ccccc2)(c2ccccc2)c2ccccc2)c(OC)c2c1OCO2`: the growth is 14.7% (inactive) in test [1]; 55.5% (inactive) in test [2]; 41.8% (inactive) in test [3]; 58% (inactive) in test [4]; 47.7% (inactive) in test [5]; 33.2% (inactive) in test [6]. For the same compound, the growth in test [7] was 64.9% (inactive); in test [8] it was 36.1% (inactive).
Regarding `CCCCCCCC(=O)Nc1nc2[nH]c(CN3CCN(Cc4cccc(I)c4)CC3)c(CN3CCN(Cc4cccc(I)c4)CC3)c2c(=O)[nH]1`, the growth in test [1] was -62% (active); in test [2] it was -4.02% (active); in test [3] it was -75.8% (active); in test [4], -73.7% (active); in test [5], -93.6% (active); in test [6], -100% (active). Moreover, the growth is -94.6% (active) in test [7] and -80.5% (active) in test [8].
`CC1=NNC(=O)C1CCC(=O)N/N=C(\C)c1ccc2ccccc2c1` (stereo not given): the growth in test [1] was 146% (inactive); in test [2], 118% (inactive); in test [3], 86.5% (inactive); in test [4], 103% (inactive); in test [5] it was 98.9% (inactive); in test [6], 92.7% (inactive). Further, the growth in test [7] is 107% (inactive); in test [8] it was 98.9% (inactive).
As to `CC(C)(C)CC(C)(C)Nc1c(-c2ccc3c(c2)OCO3)nc2cnccn12`, the growth in test [1] is 84.2% (inactive); in test [2] it was 82.2% (inactive); in test [3], 99.1% (inactive); in test [4], 109% (inactive); in test [5], 74.1% (inactive); in test [6], 5.36% (active). The growth in test [7] was 93.7% (inactive); in test [8], 96.2% (inactive).
With `CCCCCCNC(=O)Oc1ccc(/C(=C(/CC)Cc2ccccc2)c2ccc(OCCN(CC)CC)cc2)cc1`, the growth was 56.1% (inactive) in test [1]; 95.2% (inactive) in test [2]; 60.9% (inactive) in test [3]; 23.1% (inactive) in test [4]; 10.1% (inactive) in test [5]; 27.2% (inactive) in test [6]. The growth in test [7] was 59.5% (inactive); in test [8], 51.6% (inactive).
Consider `COc1cccc(CNCCN2C(=O)c3ccc4c5c(ccc(c35)C2=O)C(=O)N(CCNCc2cccc(OC)c2)C4=O)c1`, for which the growth in test [1] is 97.4% (inactive); in test [2], 96.1% (inactive); in test [3] it was 118% (inactive); in test [4], -33% (active); in test [5] it was 9.83% (active); in test [6], -41.6% (active). Also, the growth in test [7] is 97.8% (inactive); in test [8] it was 82.4% (inactive).
Turning to `CC(c1ccccc1)n1ccnc1CO` (stereo not given), the growth was 104% (inactive) in test [1]; 113% (inactive) in test [2]; 98.4% (inactive) in test [3]; 97.8% (inactive) in test [4]; 97.3% (inactive) in test [5]; 104% (inactive) in test [6]. Also, the values for the growth in test [7] and in test [8] were 90.6% (inactive) and 109% (inactive), respectively.
For `Cc1ccc(C2C3CC4CCCCC4N3[C@@]3(C(=O)Nc4cc(Cl)ccc43)C2C(=O)c2nc3ccccc3[nH]2)cc1` (stereo not given in full), the growth is 27.4% (inactive) in test [1]; 52.8% (inactive) in test [2]; 26.5% (inactive) in test [3]; 29.8% (inactive) in test [4]; 13.8% (inactive) in test [5]; 19.5% (inactive) in test [6]. Further, the growth in test [7] is 38.4% (inactive); in test [8], 38% (inactive).
Regarding `CS(=O)(=O)c1ccc(-c2cc(-c3nnc(SCC(=O)Nc4ccc(C(=O)/C=C/c5ccc(Cl)cc5)cc4)n3-c3ccccc3)c3ccccc3n2)cc1`, the growth was 87% (inactive) in test [1]; 108% (inactive) in test [2]; 101% (inactive) in test [3]; 96.9% (inactive) in test [4]; 92.5% (inactive) in test [5]; 92.7% (inactive) in test [6]. The figures for the growth in test [7] and in test [8] were 106% (inactive) and 96.8% (inactive), respectively.
Consider `Nc1c(C(=O)Nc2ccc(Cl)cc2)cc(-c2nc3ccccc3s2)c(=O)n1NS(=O)(=O)c1ccc(Cl)cc1`, for which the growth was 92.9% (inactive) in test [1]; 122% (inactive) in test [2]; 99.8% (inactive) in test [3]; 96.9% (inactive) in test [4]; 84.2% (inactive) in test [5]; 98.6% (inactive) in test [6]. The results for the growth in test [7] and in test [8] were 107% (inactive) and 99% (inactive), respectively.
In the case of `COc1cc(C(=O)c2cnc(-c3ccc4cc[nH]c4c3)[nH]2)cc(OC)c1OC`, the growth in test [1] was 59% (inactive); in test [2] it was 42.9% (inactive); in test [3] it was -28.4% (active); in test [4], 19.2% (inactive); in test [5], 11.3% (inactive); in test [6] it was -6.9% (active). Also, the results for the growth in test [7] and in test [8] were 6.12% (active) and -9.92% (active), respectively.
As to `COc1ccc(-c2nc(SCC(C)C)nc(N/N=C(/C)c3ccc(OC)c(OC)c3)c2C#N)cc1`, the growth is 54.7% (inactive) in test [1]; 97.8% (inactive) in test [2]; 87.9% (inactive) in test [3]; 84.4% (inactive) in test [4]; 80.6% (inactive) in test [5]; 96.6% (inactive) in test [6]. Besides, the growth in test [7] was 92.4% (inactive); in test [8], 74% (inactive).
In the case of `COC(=O)C1=C(C(=O)ONCCN(C)C)C2C=CC1(C(Cc1ccccc1)Nc1ccc(F)cc1)O2` (stereo not given), the growth in test [1] is -0.816% (active); in test [2] it was 122% (inactive); in test [3] it was 101% (inactive); in test [4], 51.8% (inactive); in test [5] it was 97.5% (inactive); in test [6], -48.9% (active). Further, the growth was 107% (inactive) in test [7] and 94.8% (inactive) in test [8].
As for `CCN(CC)CCOC(COc1cc(C)cc(C)c1)COc1cc(C)cc(C)c1`, the growth in test [1] was 18.8% (inactive); in test [2], 50.9% (inactive); in test [3], 19.5% (inactive); in test [4] it was 24.1% (inactive); in test [5] it was 17.5% (inactive); in test [6], 7.06% (active). In addition, the growth was 16.8% (inactive) in test [7] and 31.7% (inactive) in test [8].
In the case of `NC(=O)c1cccc(-c2ccccc2N2CCCCC2)c1`, the growth is 83% (inactive) in test [1]; 101% (inactive) in test [2]; 100% (inactive) in test [3]; 108% (inactive) in test [4]; 92.5% (inactive) in test [5]; 89.4% (inactive) in test [6]. Also, the growth in test [7] was 102% (inactive); in test [8], 99.1% (inactive).
As for `CCC1(CC)NC(=O)c2c(c3ccc(Cl)c(Cl)c3n2C)C1C#N` (stereo not given), the growth in test [1] is 78.5% (inactive); in test [2] it was 90.6% (inactive); in test [3], 99.2% (inactive); in test [4] it was 102% (inactive); in test [5], 97.9% (inactive); in test [6], 76.3% (inactive). Also, the growth in test [7] is 97.5% (inactive); in test [8], 99.4% (inactive).
As for `CCOC(=O)N1CCN(CCCCl)CC1`, the growth in test [1] was 103% (inactive); in test [2] it was 99.5% (inactive); in test [3], 103% (inactive); in test [4] it was 107% (inactive); in test [5], 97.7% (inactive); in test [6], 93.8% (inactive). In addition, the growth is 101% (inactive) in test [7] and 105% (inactive) in test [8].
Consider `O=C(Nc1nc(-c2ccc(Br)cc2)cs1)c1cc(-c2ccc(Br)cc2)nc2ccc(Cl)cc12`, for which the growth is 56.9% (inactive) in test [1]; 100% (inactive) in test [2]; 104% (inactive) in test [3]; 85.7% (inactive) in test [4]; 68.5% (inactive) in test [5]; 61.3% (inactive) in test [6]. For the same compound, the values for the growth in test [7] and in test [8] were 92.8% (inactive) and 83.3% (inactive), respectively.
